PubChem BioAssay (NCI)
Compounds without any hit were thinned out: in the full panel of roughly 83,000, 20% have a hit.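 Compound tested at a single concentration for 48 hours in 96-well plates; a percent growth value below 10 was scored as active.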 The source made the active and inactive calls.

Experiments:
Experiment in all cases: NCI-60 one-dose screen, 48 h (100 = growth as untreated, 0 = no growth, -100 = all killed)
Details in all cases: 10 µM unless noted
HCT-15 colon = test system: HCT-15 colon
HT29 colon = test system: HT29 colon
SNB-75 CNS = test system: SNB-75 CNS
SNB-19 CNS = test system: SNB-19 CNS
U251 CNS = test system: U251 CNS
PC-3 prostate = test system: PC-3 prostate
SK-MEL-5 melanoma = test system: SK-MEL-5 melanoma
UACC-62 melanoma = test system: UACC-62 melanoma
LOX IMVI melanoma = test system: LOX IMVI melanoma
SK-MEL-28 melanoma = test system: SK-MEL-28 melanoma
SK-MEL-2 melanoma = test system: SK-MEL-2 melanoma
SN12C renal = test system: SN12C renal
UO-31 renal = test system: UO-31 renal
TK-10 renal = test system: TK-10 renal
ACHN renal = test system: ACHN renal
CAKI-1 renal = test system: CAKI-1 renal
A498 renal = test system: A498 renal
CCRF-CEM leukemia = test system: CCRF-CEM leukemia
MOLT-4 leukemia = test system: MOLT-4 leukemia
EKVX NSCLC = test system: EKVX NSCLC

Measured: growth

O=C1c2ccccc2C(=O)c2cc(Cn3c[n+](Cc4ccc5ccccc5c4)c4ccccc43)ccc21
active: UACC-62 melanoma 4.86%
inactive: HCT-15 colon 89.8% | HT29 colon 51.5% | SNB-75 CNS 42.3% | SNB-19 CNS 45% | U251 CNS 57.1% | PC-3 prostate 27.7% | SK-MEL-5 melanoma 34.1% | LOX IMVI melanoma 52% | SK-MEL-28 melanoma 45.4% | SK-MEL-2 melanoma 51.2% | SN12C renal 47.8% | UO-31 renal 72.8% | TK-10 renal 67.8% | ACHN renal 92.4% | CAKI-1 renal 40.5% | A498 renal 77.8% | CCRF-CEM leukemia 22.1% | MOLT-4 leukemia 28.1%

COc1ccc(NC(=O)c2ccc(Cl)cc2Cl)cc1
inactive: HCT-15 colon 94% | HT29 colon 100% | SNB-75 CNS 89.9% | SNB-19 CNS 104% | U251 CNS 92.2% | PC-3 prostate 98.8% | SK-MEL-5 melanoma 92.3% | UACC-62 melanoma 96.3% | LOX IMVI melanoma 98.2% | SK-MEL-28 melanoma 105% | SK-MEL-2 melanoma 106% | SN12C renal 101% | UO-31 renal 96.5% | TK-10 renal 88.3% | ACHN renal 117% | CAKI-1 renal 95.7% | A498 renal 72.6% | CCRF-CEM leukemia 106% | MOLT-4 leukemia 107%

C#Cc1cccc(Nc2nc(Cl)nc3cc(NC(=O)CCl)ccc23)c1
inactive: A498 renal 59.6%
active: HCT-15 colon -77.7% | HT29 colon -37.8% | SNB-75 CNS -97.5% | SNB-19 CNS -77.1% | U251 CNS -81.8% | PC-3 prostate -85.6% | SK-MEL-5 melanoma -90.9% | UACC-62 melanoma -80.5% | LOX IMVI melanoma -77.3% | SK-MEL-28 melanoma -94.4% | SK-MEL-2 melanoma -75.9% | SN12C renal -70.7% | UO-31 renal -96% | TK-10 renal -96.3% | ACHN renal -98% | CAKI-1 renal -96.9% | CCRF-CEM leukemia -17.4% | MOLT-4 leukemia -24.9%

CCOC(=O)c1c(N)sc2cc(O)ccc12
inactive: HCT-15 colon 97.1% | HT29 colon 104% | SNB-75 CNS 86.7% | SNB-19 CNS 106% | U251 CNS 98.9% | PC-3 prostate 103% | SK-MEL-5 melanoma 104% | UACC-62 melanoma 92.3% | LOX IMVI melanoma 96.5% | SK-MEL-28 melanoma 92.7% | SK-MEL-2 melanoma 110% | EKVX NSCLC 106% | UO-31 renal 83% | TK-10 renal 101% | ACHN renal 98.2% | CAKI-1 renal 97.7% | A498 renal 104% | CCRF-CEM leukemia 111% | MOLT-4 leukemia 84.5%

COc1ccc(C(=O)C2OC3=C(C(=O)CC(C)(C)C3)C2c2cccc(Oc3ccccc3)c2)cc1 (centres undefined)
inactive: HCT-15 colon 89.3% | HT29 colon 91.1% | SNB-75 CNS 86.9% | SNB-19 CNS 92.8% | U251 CNS 88.9% | PC-3 prostate 81.3% | SK-MEL-5 melanoma 90.7% | UACC-62 melanoma 72.6% | LOX IMVI melanoma 92.3% | SK-MEL-28 melanoma 103% | SK-MEL-2 melanoma 93.4% | SN12C renal 89.5% | UO-31 renal 74% | TK-10 renal 91.5% | ACHN renal 91.8% | CAKI-1 renal 81.7% | CCRF-CEM leukemia 84% | MOLT-4 leukemia 83.4%

Cc1c(-c2cnc3ccc(Cl)cc3c2C(=O)O)nnn1-c1ccc(Cl)cc1
inactive: HCT-15 colon 104% | HT29 colon 101% | SNB-75 CNS 95.3% | SNB-19 CNS 93.1% | U251 CNS 97.3% | PC-3 prostate 98.5% | SK-MEL-5 melanoma 106% | UACC-62 melanoma 82.5% | LOX IMVI melanoma 98.8% | SK-MEL-28 melanoma 105% | SK-MEL-2 melanoma 100% | EKVX NSCLC 121% | UO-31 renal 79% | TK-10 renal 101% | ACHN renal 94.6% | CAKI-1 renal 95.8% | CCRF-CEM leukemia 94% | MOLT-4 leukemia 94.1%

Nc1nc(N)c2c(n1)NC(c1cccc(Nc3ccnc4cc(C(F)(F)F)ccc34)c1)CC(c1ccc(Cl)cc1)=N2 (centres undefined)
active: MOLT-4 leukemia 7.52%
inactive: HCT-15 colon 20.3% | HT29 colon 10.6% | SNB-75 CNS 47.9% | SNB-19 CNS 62.8% | U251 CNS 36.7% | PC-3 prostate 32.4% | SK-MEL-5 melanoma 47.2% | UACC-62 melanoma 76.3% | LOX IMVI melanoma 37.5% | SK-MEL-28 melanoma 80.7% | SK-MEL-2 melanoma 42.7% | SN12C renal 63.9% | UO-31 renal 62.7% | ACHN renal 72.7% | CAKI-1 renal 45.5% | A498 renal 82% | CCRF-CEM leukemia 19.2%

CCCCCC(C)(O)C(C(=O)O)c1ccccc1 (centres undefined)
inactive: HCT-15 colon 106% | HT29 colon 101% | SNB-75 CNS 94.5% | SNB-19 CNS 97.1% | U251 CNS 99.2% | PC-3 prostate 93.2% | SK-MEL-5 melanoma 101% | UACC-62 melanoma 103% | LOX IMVI melanoma 102% | SK-MEL-28 melanoma 98.4% | SK-MEL-2 melanoma 108% | EKVX NSCLC 104% | UO-31 renal 94.5% | TK-10 renal 104% | ACHN renal 96.1% | CAKI-1 renal 100% | A498 renal 90.3% | CCRF-CEM leukemia 105% | MOLT-4 leukemia 112%
